The text below walks through data of PubChem BioAssay (EPA / NIEHS).

SMILES strings stand for the structures. Records with an inconclusive call do not appear. Calls of active or inactive are those of the source. Rule for the calls: active = hit-call score of the fitted dose curve at least 0.9, where 1 is the maximum; inconclusive = response in the unintended direction; inactive = score below 0.9.

As usually defined, the AC50 is the midpoint of the concentration-response curve, whichever way the signal moves.

human Retinoid X Receptor beta (RXRb), RXRB (gene 6257), sequence (P28702 whole entry, looked up, the tested form may be a part): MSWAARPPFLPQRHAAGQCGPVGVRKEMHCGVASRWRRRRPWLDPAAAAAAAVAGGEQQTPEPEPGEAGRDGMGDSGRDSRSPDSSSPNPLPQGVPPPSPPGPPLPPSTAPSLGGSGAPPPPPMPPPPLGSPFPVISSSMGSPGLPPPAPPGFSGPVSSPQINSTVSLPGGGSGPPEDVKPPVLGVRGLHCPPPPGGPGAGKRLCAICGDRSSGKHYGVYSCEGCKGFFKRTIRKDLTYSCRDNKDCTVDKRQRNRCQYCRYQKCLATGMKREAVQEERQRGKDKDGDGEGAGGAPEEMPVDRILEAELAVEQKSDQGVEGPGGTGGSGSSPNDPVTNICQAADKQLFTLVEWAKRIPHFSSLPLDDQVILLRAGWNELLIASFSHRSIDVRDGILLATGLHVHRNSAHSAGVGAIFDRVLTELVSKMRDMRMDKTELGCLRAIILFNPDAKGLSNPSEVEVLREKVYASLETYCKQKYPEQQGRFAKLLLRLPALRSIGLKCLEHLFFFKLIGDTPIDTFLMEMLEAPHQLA
Retinoic acid receptor RXR-alpha (Homo sapiens), sequence (P19793 whole entry, looked up, the tested form may be a part): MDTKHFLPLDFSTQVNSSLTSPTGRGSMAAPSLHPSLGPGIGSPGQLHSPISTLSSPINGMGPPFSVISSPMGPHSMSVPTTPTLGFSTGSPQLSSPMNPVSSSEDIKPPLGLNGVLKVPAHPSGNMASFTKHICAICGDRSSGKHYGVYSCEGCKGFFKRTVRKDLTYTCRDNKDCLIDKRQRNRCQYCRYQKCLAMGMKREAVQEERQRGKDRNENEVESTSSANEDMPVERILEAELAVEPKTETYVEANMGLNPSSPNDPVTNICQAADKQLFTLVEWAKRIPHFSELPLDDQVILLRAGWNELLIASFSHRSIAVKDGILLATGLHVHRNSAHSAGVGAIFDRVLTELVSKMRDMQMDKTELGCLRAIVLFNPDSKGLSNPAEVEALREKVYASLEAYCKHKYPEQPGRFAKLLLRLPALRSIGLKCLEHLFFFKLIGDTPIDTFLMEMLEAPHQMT

The target in one assay is Retinoic acid receptor RXR-alpha (Homo sapiens) (UniProt P19793). Put plainly: ATG_RXRa_TRANS: Attagene TRANS-FACTORIAL HepG2 Assay for human Retinoid X Receptor alpha (RXRa) (AID 2283012). The method in brief:
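Chimeric NR-GAL4 trans-activation in HepG2, 24 h treatment; reporter transcripts quantified by fluorescence on capillary electrophoresis, analysed for upward change from DMSO.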
As for `CC1=CC[C@@]23C[C@@H]1C(C)(C)[C@@H]2CC[C@H]3C`, the outcome was inactive.

For `CCCCCCCCSCCO`, the compound was called inactive.

For the compound `CC(C)(C)OC(=O)c1ccc(O)cc1`, the result was inactive.

As for `CCCSc1ccc2nc(NC(=O)OC)[nH]c2c1`, the outcome was inactive.

`COC(C)(C)CCCC(C)CC=O` (stereo not given): the outcome was inactive.

In the case of `COC(=O)c1ccc(C)cc1C1=NC(C)(C(C)C)C(=O)N1` (stereo not given) (tested in a mixture with another compound), the call was inactive.

For `CCCCCCOCCOCCO`, the compound was classed as inactive.

For the compound `CCCCCCOC(=O)CCC`, the compound was classed as inactive.

`O=C1NC2NC(=O)NC2N1` (stereo not given): the call was inactive.

`C=C1CC[C@H](O)C/C1=C/C=C1\CCC[C@]2(C)[C@@H]([C@H](C)/C=C/[C@H](C)C(C)C)CC[C@@H]12`: the call was inactive.

As for `ON=C1CCCCC1`, the call was inactive.

Consider `O=C(O)CCCCCCCCCCCC(=O)O`, for which the compound was called inactive.

For the compound `CC(C)(C)c1ccc(C(=O)O)cc1`, the outcome was inactive.

Turning to `CCCCCCCCCC(C)C=O` (stereo not given), the compound was called inactive.

As for `CCC1(C)NC(=O)NC1=O` (stereo not given), the compound was classed as inactive.

In the case of `CCCCCCC(=O)c1ccccc1`, the outcome was inactive.

Turning to `CCCCCCCCc1ccc(S(=O)(=O)O)cc1`, the outcome was inactive.

As for `O=C1OC(=O)c2c(Br)c(Br)c(Br)c(Br)c21`, the outcome was inactive.

As for `COc1cc(CCC(C)=O)ccc1O`, the compound was classed as inactive.

Consider `COCCc1ccc(OCC(O)CNC(C)C)cc1` (stereo not given), for which the outcome was inactive.

`Cc1ccc(C)o1`: the call was inactive.

As for `CCc1ccc(O)cc1`, the outcome was inactive.

As to `CCCC(C)C(O)CC` (stereo not given), the call was inactive.

With `N#Cc1cscn1`, the compound was called inactive.

Regarding `FC(F)(F)COCC(F)(F)F`, the result was inactive.

As for `CCCC[O][Al]([O]CCCC)[O]CCCC`, the outcome was inactive.

With `CCOCCOCCOCC`, the compound was classed as inactive.

As for `CCOC(=O)CN`, the result was inactive.

As for `Cc1ccc(-c2ccccc2)cc1`, the compound was classed as inactive.

In the case of `C=C(CC(=O)O)C(=O)O`, the compound was called inactive.

Take `CC1=C(Br)C(=O)C(Br)=C/C1=C(/c1ccccc1S(=O)(=O)O)c1cc(Br)c(O)c(Br)c1C`: the call was inactive.

As for `CC(=O)NCCO`, the compound was called inactive.

As to `CN(C)c1ccncc1`, the outcome was inactive.

`CCCCCc1ccco1`: the call was inactive.

With `Cc1c(OCC(F)(F)F)ccnc1CS(=O)c1nc2ccccc2[nH]1` (stereo not given), the compound was called inactive.

Turning to `O=c1[nH]c(=O)c2cn[nH]c2[nH]1`, the call was inactive.

Take `CC(=O)O[C@@H]1CC2CCC1(C)C2(C)C` (stereo not given in full): the result was inactive.

Another assay has as its target human Retinoid X Receptor beta (RXRb), RXRB (gene 6257) (UniProt P28702). In words: ATG_RXRb_TRANS: Attagene TRANS-FACTORIAL HepG2 Assay for human Retinoid X Receptor beta (RXRb) (AID 2283013). The method in brief:
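After a 24 h incubation with test chemical, transfected HepG2 cells carrying NR-Gal4 fusions and GAL4-UAS reporter transcription units yield RNA whose reporter cDNA is FAM-labelled, HpaI-cut and sized by capillary electrophoresis; increases over DMSO are scored.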
As for `CC1=CC[C@@]23C[C@@H]1C(C)(C)[C@@H]2CC[C@H]3C`, the AC50 is 58.9 µM (active).

Turning to `CCCCCCCCSCCO`, the result was inactive.

Regarding `CCCSc1ccc2nc(NC(=O)OC)[nH]c2c1`, the result was inactive.

Regarding `CCCCCCOC(=O)CCC`, the compound was called inactive.

As to `ON=C1CCCCC1`, the compound was called inactive.

In the case of `CC(C)(C)c1ccc(C(=O)O)cc1`, the call was inactive.

As to `CCCCCCCCCC(C)C=O` (stereo not given), the compound was classed as inactive.

Turning to `CCCCCCCCc1ccc(S(=O)(=O)O)cc1`, the call was inactive.

As to `Cc1ccc(C)o1`, the result was inactive.

Regarding `CCOC(=O)CN`, the result was inactive.

With `Cc1ccc(-c2ccccc2)cc1`, the compound was classed as inactive.

Consider `C=C(CC(=O)O)C(=O)O`, for which the call was inactive.

Turning to `CC(=O)NCCO`, the compound was classed as inactive.
